The source made the active and inactive calls. The call rests on the fitted dose curve.

These results are taken from PubChem BioAssay AID1011 (National Center for Advancing Translational Sciences (NCATS), 2008).

The assay is described as follows: Confirmation Concentration-Response Assay for Inhibitors of the Schistosoma mansoni Redox Cascade. Particulars: S. mansoni TGR/Prx2 coupled, NADPH fluorescence kinetics. An excerpt: NIH Molecular Libraries Screening Centers Network [MLSCN] NIH Chemical Genomics Center [NCGC] MLSCN Grant: MH076449-01 Assay Provider: Prof David Williams, Illinois State University This is a confirmation assay for PubChem BioAssay AID 448. Schistosoma mansoni, a causative agent of schistosomiasis, resides in the bloodstream of their host up to 30 years without being eliminated by the host immune attack. One proposed survival mechanism is the production of an antioxidant "firewall" that neutralizes the oxidative assault of the host's immune attack. Schistosoma mansoni peroxiredoxins (Prx) are important parasite antioxidant proteins that play a crucial role in redox balance mechanisms. […] First, the proteins are essential for the parasite survival. […] Third, the protein(s) is amenable for study at the molecular level and can be produced in bacteria in large quantities, in soluble and active form. Inhibition of Prx activity was screened in a coupled-enzyme format with reducing equivalents being transferred from NADPH to […] via thioredoxin/glutathione reductase (TGR)-catalyzed reaction, then from thioredoxin to hydrogen peroxide via Prx-catalyzed electron transfer. A decrease in the fluorescence intensity of NADPH was used to measure the enzyme activity. Purified S. mansoni TGR and Prx were provided by Professor David L. Williams, Illinois State University.
Buffer: 100 mM phosphate buffer, pH 7.4, 10 mM EDTA, 0.01% Tween-20. […] 100 uM NADPH/25 nM TGR/700 uM GSH/50 nM Prx2 mixture in columns 1, 2, 5-48. Titration of control potassium antimonyl tartrate (PAT, from 1 mM, then 1:5) pin-transferred to lower half of column 2. Column 1 and upper half of column 2 are neutral (100% activity). Assay Steps: Three uL of reagents were dispensed to 1536-well Greiner black plates. Compounds and controls (20 nL) were transferred via Kalypsys PinTool. The plates were incubated for 15 min at room temperature, and then a 1 uL aliquot of 400 uM NADPH/700 uM GSH was added, immediately followed by a 1uL aliquot of 2.5 mM H2O2 (to start the reaction). The plate was transferred to ViewLux (Perkin-Elmer) High-throughput CCD imager where kinetic measurements (every 30 sec, for a total of 8 min) of NADPH fluorescence were taken using 365 nm excitation/450 nm emission filter set. During dispense, enzyme-containing reagent bottles were kept submerged into 4 deg C water bath to minimize degradation.
Take `CC1=CC(=O)NP(=O)(Oc2ccccc2)N1` (stereo not drawn): the Potency was 2030 nM (active).
On to `COc1ccc2cc(CN(C[C@H]3COCCO3)S(=O)(=O)c3ccc(Cl)cc3)c(=O)[nH]c2c1`, for which the compound was classed as inactive.
Take `CC1=CC(=O)NP(=O)(Oc2ccc(Cl)cc2)N1` (stereo not drawn): the Potency is 420 nM (active).
As for `Cc1conc1C(=O)c1no[n+]([O-])c1C(=O)c1nocc1C`, the result was inactive.
Turning to `COc1ccc(S(=O)(=O)N(CCCN2CCCC2=O)Cc2cc3c(C)ccc(C)c3[nH]c2=O)cc1`, the Potency was 50100 nM (active).
Still for that read-out and setting: the value for `O=P(Nc1ccccc1F)(c1ccccc1)c1nc2ccccc2s1` (stereo not drawn) was 23900 nM (active).
Regarding `O=C1c2cccc3cccc(c23)N1Cc1ccccc1`, the outcome was inactive.
Consider `Cc1cc(C)c2cc(CN(CC3COCCO3)S(=O)(=O)c3ccc(Cl)cc3)c(=O)[nH]c2c1` (stereo not drawn), for which the compound was called inactive.
For `CC1=CC(=O)NP(=O)(Oc2ccc3ccccc3c2)N1` (stereo not drawn), the Potency is 120 nM (active).
Take `Cc1cc2cc(CN(CCCN3CCCC3=O)S(=O)(=O)c3ccc(F)cc3)c(=O)[nH]c2cc1C`: the result was inactive.
As for `CCN1C(=O)c2cccc3cccc1c23`, the outcome was inactive.
Take `CCCCOc1cc(Br)c2noc3c2c1C(=O)c1ccccc1-3`: the Potency is 800 nM (active).
For the compound `COc1ccc(C(=O)c2no[n+]([O-])c2C(=O)c2ccc(OC)cc2)cc1`, the Potency was 4670 nM (active).
For the compound `CCOc1ccc(OP2(=O)NC(=O)C=C(C)N2)cc1` (stereo not drawn), the Potency is 180 nM (active).
On to `CCOCN1C(=O)c2cccc3cccc1c23`, for which the call was inactive.
Consider `O=C(c1ccco1)c1no[n+]([O-])c1C(=O)c1ccco1`, for which the Potency was 1520 nM (active).
Consider `O=C(c1cccs1)c1no[n+]([O-])c1C(=O)c1cccs1`, for which the Potency is 1480 nM (active).
As for `COc1ccc2cc(CN(C[C@H]3COCCO3)S(=O)(=O)c3ccccc3)c(=O)[nH]c2c1`, the compound was classed as inactive.
With `COC(=O)C(C(=O)OC)c1cc(Br)c2noc3c2c1C(=O)c1ccccc1-3`, the Potency was 120 nM (active).
As to `Cc1ccc(S(=O)(=O)N(CCCN2CCCC2=O)Cc2cc3c(C)ccc(C)c3[nH]c2=O)cc1`, the outcome was inactive.
For the compound `COc1ccc(S(=O)(=O)N(Cc2cc3ccc(OC)cc3[nH]c2=O)C[C@H]2COCCO2)cc1`, the Potency is 66300 nM (active).
For `CN1C(=O)c2cccc3cccc1c23`, the compound was called inactive.
`CCOC(=O)C(C(=O)OCC)c1cc(Br)c2noc3c2c1C(=O)c1ccccc1-3`: the compound was called inactive.
